Compound activity deposited in PubChem by several laboratories.
tim10-1 inh: inhibits growth of tim10-1 mutant yeast; AID 463190; S. cerevisiae tim10-1 ts strain growth, BacTiter-Glo, 24 h; 330,000 tested, 2.2% active; inhibition, % at 20 µM;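 active = inhibition of at least 40%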;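 note: mutant grown at 25 °C; 0% = DMSO wells with yeast and 100% = wells holding no yeast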
tim23-1 inh: inhibits growth of tim23-1 mutant yeast | S. cerevisiae tim23-1 growth, BacTiter-Glo luminescence, 24 h | inhibition, % at 20 µM | 330,000 tested, 1.3% active;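 active = growth inhibition of the mutant yeast at or above 50%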;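 note: temperature-sensitive mutant grown at 25 °C; plate controls were DMSO-treated mutant yeast for no effect and medium wells lacking yeast for full effect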
SKKanGAS inh: inhibitors of SKKanGAS S. pyogenes growth in kanamycin (SK-promoter or general growth effect); BacTiter-Glo, 6 h; AID 1662; 300,000 tested, 1.3% active; inhibition, % at 7.5 µM;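 active = mean replicate score, as percent of positive control median, at least 50; inconclusive = mean below 50 but one replicate at or above 50; inactive = mean and every replicate below 50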;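 note: strain carries kanamycin resistance gene driven by streptokinase promoter and grows in 40 µg/ml kanamycin; loss of luminescence reflects streptokinase promoter inhibition or plain growth inhibition; 0% = median of DMSO wells and 100% = positive control at its reference dose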
V-ATPase pHluor: regulators of yeast V-ATPase proton transport; S. cerevisiae, pHLuorin cytosolic pH fluorescence; response, % at 10 µM; 350,000 tested, 0.37% active; AID 504577; in the data active = response mostly above about 7.3%, no sharp cut-off; inactive = mostly below about 5.4%; note: actives read high
PfHsp90 yeast 2: inhibits growth of yeast expressing Plasmodium falciparum Hsp90; S. cerevisiae expressing PfHsp90, BacTiter-Glo ATP, 48 h; yeast lacking PDR1 and PDR3 efflux regulators; 310,000 tested, 0.32% active; inhibition, % at 9.4 µM;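 active = every replicate shows inhibition above about 80%, whatever the replicate mean, limit read from the data; inconclusive = mean inhibition reaches the set limit but some replicate falls short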;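 note: 0% = DMSO neutral controls and 100% = 20 µM radicicol positive controls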
TIM10 inh: growth inhibitors of TIM10 yeast strain. S. cerevisiae TIM10 strain growth, BacTiter-Glo luminescence, 24 h. inhibition, % at 10 µM. AID 463195. 330,000 tested, 1.4% active;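 active = inhibition of 40% or more at the single tested concentration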;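 note: wild-type TIM10 isogenic control strain grown at permissive 25 °C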
* marks the source's active call; other numbers are inactive results; ? = inconclusive; / = not tested or not shown. An excerpt weighted towards active compounds, which were near 4.6% of everything screened.

SMILES	tim10-1 inh	tim23-1 inh	SKKanGAS inh	V-ATPase pHluor	PfHsp90 yeast 2	TIM10 inh
CCC1OC(=O)C(C)C(OC2C[C@@](C)(OC)C(O)C(C)O2)C(C)C(O[C@@H]2OC(C)CC(N(C)C)C2O)[C@](C)(O)CC(C)C(=NOCOCCOC)C(C)C(O)[C@]1(C)O (stereo partly drawn)	1	8	/	-4	4	3
Cc1nc(N)sc1N=Nc1ccc(F)cc1	19	36	81*	1	4	20
COc1cc(Cc2cnc(N)nc2N)cc(OC)c1OC	0	-3	51*	7	-13	6
COCCCNC(=O)c1ccc(S(=O)(=O)c2ccc(Cl)cc2)c(NC(C)=O)c1	-5	0	3	3	16	9
CC(CCc1ccccc1)NC(=O)c1ccc(Br)cc1 (stereo not drawn)	-12	3	-8	-4	112*	-39
COc1ccccc1CN1CC(C(=O)NCc2ncccc2C)CCC1=O (stereo not drawn)	-20	2	51*	0	21	-3
COc1ccc(C#Cc2cnc3c(c2)C(=O)N([C@@H](C)CO)C[C@@H](C)[C@@H](CN(C)CC2CCOCC2)O3)cc1	/	/	/	-1	/	/
O=C(COC(=O)c1ccc[n+]([O-])c1)Nc1c(Br)cc([N+](=O)[O-])cc1Br	14	3	4	/	/	2
Cc1cccc(N2C(=O)C(O)=C(C(=O)c3cccs3)C2c2cccc(Oc3ccccc3)c2)n1 (stereo not drawn)	12	7	65*	-2	-14	11
CN1/C(=C/c2cccc[n+]2CCO)Sc2ccccc21	2	3	3	-3	-2	12
COc1ccc(CCNC(=O)c2ccc(NS(=O)(=O)c3ccc4[nH]c(=O)[nH]c4c3)cc2)cc1	2	13	-3	0	-18	14
CC(C)(C)c1ccc(C(=O)NNC(=O)CNC(=O)c2cccs2)cc1	-6	-2	/	4	2	4
COc1cnc(-c2ccccn2)nc1Oc1c(C)cccc1C	20	29	57*	-5	-19	28
Cc1ccc(C2=NC(C)(C)N=C2SCC(=O)Nc2ccc(Cl)cc2)cc1	39	20	3	0	134*	23
Cc1nc2c(C(=O)Nc3ccc(N4CCCC(O)C4)cc3)snc2c(=O)[nH]1 (stereo not drawn)	-13	-28	59*	-1	1	-26
COc1cc2sc3ccc(-c4ccc5[nH]ccc5c4)cc3c(=O)c2cc1OC	17	5	20	2	-16	-2
O=[N+]([O-])c1ccc(SNc2ccccc2)c([N+](=O)[O-])c1	/	/	/	-2	24	/
COc1ccc(-c2nc(N)ncc2-c2ccccc2OC)c(O)c1	23	25	-4	5	-30	3
Cc1noc(C)c1N=Nc1ccc(Br)cc1C(=O)O	-17	-2	-8	5	14	3
CSc1cccc(NC(=O)OC2CCCCCCCCCCC2)c1	-5	11	66*	0	11	7
Cc1noc(C)c1CSc1nc2[nH]ncc2c(=O)n1-c1ccccc1	14	10	3	8	-4	-6
CN(CC(=O)NCc1ccco1)CC(=O)Nc1cc(S(C)(=O)=O)ccc1Cl	3	7	/	1	14	-4
CNC(=O)c1cnn(-c2nc(-c3ccc(OC)cc3)cs2)c1C(F)(F)F	2	-6	6	-4	15	4
c1ccc(-n2c3ccccc3c3ccccc32)cc1	0	-5	58*	1	/	-5
CCCC(C(=O)NC1CCCC1)N(C(=O)c1snc(C(N)=O)c1N)c1ccc(F)cc1 (stereo not drawn)	26	21	14	-4	-6	-6
SMILES	tim10-1 inh	tim23-1 inh	SKKanGAS inh	V-ATPase pHluor	PfHsp90 yeast 2	TIM10 inh
Cc1cc(C)c(S(=O)(=O)N2CCOC2CNC(=O)C(=O)NCCN(C)C)c(C)c1 (stereo not drawn)	-10	-11	4	-1	9	-4
Cc1onc(-c2c(Cl)cccc2Cl)c1C(=O)N1CCN(c2ccc(F)cc2)CC1	20	32	11	3	0	12
Cc1cc(C)c2cc(C#N)c(SCC(=O)NCc3ccco3)nc2c1	22	16	1	-3	-11	10
COc1ccc(NC2CCCN(C(=O)C3=NN(C)C(=O)CC3)C2)cc1OC (stereo not drawn)	23	14	0	-1	23	5
Cc1ccc(S(=O)(=O)CCC(=O)c2cccc([N+](=O)[O-])c2)cc1	25	26	4	28*	/	20
Cc1csc(NC(=O)c2ccc3ccccc3n2)n1	16	8	60*	-3	-26	26
Cc1ccc(SCC(=O)N2c3ccccc3Sc3ccccc32)cc1	3	17	51*	4	-3	10
O=C(O)c1cc([N+](=O)[O-])ccc1N1CCC(Cc2ccccc2)CC1	15	5	5	3	-35	4
CN(CC(=O)Nc1ccc(F)cc1)C(=O)CSc1nc2ncc(Cl)cc2[nH]1	10	10	-16	74*	/	10
CCC(C)(C)NC(=O)CN(Cc1ccco1)C(=O)CCC(=O)Nc1nccs1	7	11	-4	1	-42	7
COc1ccc2nc(Nc3nc(C)c(C(C)=O)s3)sc2c1	18	19	56*	-1	-16	28
Oc1ccc(Br)cc1/C=N/NC(=S)NCCc1ccccc1	29	26	90*	0	13	35
O=C(Cc1ccccc1)NNC(=S)NC(=O)c1cccs1	24	-19	79*	1	/	8
N/C(=N\OC(=O)COc1ccccc1)c1cccnc1	4	5	0	1	7	1
CCN(Cc1ccccc1)c1ccc(/C=N/N=C(N)N)cc1	-53	44	1	-1	7	-47
COc1ccc(C(=O)NC(=S)Nc2ccc(N3CCOCC3)c(Cl)c2)cc1[N+](=O)[O-]	3	6	68*	-4	0	1
CC(=O)C1=C(c2ccc(Br)cc2)C(=O)c2ccccc2C1=O	/	/	66*	-1	102*	/
Fc1ccc2nc(Nc3nc4cc5c(cc4s3)OCCO5)sc2c1	32	35	50*	3	2	18
Cc1cccc(C(=O)NC(C(=O)Nc2nc(-c3ccccn3)cs2)C(C)C)c1 (stereo not drawn)	18	17	91*	1	6	6
Cc1cc(C)c(S(=O)(=O)N2CCOC2CNC(=O)C(=O)NCCCN2CCOCC2)c(C)c1 (stereo not drawn)	-18	-11	1	2	10	-1
CN(CCCNC(=O)CSc1cc(=O)n(C)c2cc(Cl)ccc12)Cc1ccccc1	13	6	1	-2	0	0
CC(C)(C)c1cc[n+](C2=C([O-])c3ccccc3C(=O)/C2=N\S(=O)(=O)c2ccccc2)cc1	0	-4	86*	-2	/	21
CCOc1ccc2nc(N3C(=O)/C(=C/c4ccc(Cl)cc4)NC3=S)sc2c1	/	/	96*	0	-2	/
COc1cc([N+](=O)[O-])cc(/C=N/NC(=O)c2ccc(NC(=O)c3ccc(C)cc3)cc2)c1O	-5	-15	13	-3	9	-3
O=C(COC(=O)c1ccc([N+](=O)[O-])s1)Nc1cccc(S(=O)(=O)NC2=NCCCCC2)c1	9	4	7	-2	-11	21
Cc1ccc(S(=O)(=O)NC(C)C(=O)OCC(=O)N(C)c2ccccc2)cc1 (stereo not drawn)	21	18	/	-5	/	1
